In PubChem BioAssay AID504333 (National Center for Advancing Translational Sciences (NCATS), 2011):
Out of some 360,000 compounds screened, about 16,000 (4.4%) were called active. Not shown: some 9% with an inconclusive outcome. This is one part of a sample in which actives are shown more often than they occur. Values without a mark were called inactive. Calls follow the shape of the dose curve; as a rule, active = well fitted inhibition curve with a large enough effect; inconclusive = small, poorly fitted or top-dose-only effect; inactive = no such curve, though single readings can be large or run the other way.

Molecular target: Bromodomain adjacent to zinc finger domain protein 2B (Homo sapiens) (UniProt Q9UIF8)
Experiment: qHTS Assay for Inhibitors of BAZ2B; also: nearly all actives have a fitted effect of over 60% in size
Conditions: AlphaScreen BAZ2B-H3K14Ac peptide displacement; series mostly up to 114 µM; activity change, negative = inhibition: at the top concentration
How it was run: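 Inhibition is scored as reduced AlphaScreen emission. The BAZ2B/b-H3(5-23)K14Ac complex (50 nM each) in PBS pH 7.4, 0.01% Tween-20 meets compound (up to 110 uM) for 30 min at RT before bead addition.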
% is scaled to controls: 0 for no effect and ±100 for the full control effect; potency is read from the fitted curve at half-maximal effect.

Chain of Bromodomain adjacent to zinc finger domain protein 2B (Homo sapiens) (Q9UIF8 whole entry, looked up, the tested form may be a part): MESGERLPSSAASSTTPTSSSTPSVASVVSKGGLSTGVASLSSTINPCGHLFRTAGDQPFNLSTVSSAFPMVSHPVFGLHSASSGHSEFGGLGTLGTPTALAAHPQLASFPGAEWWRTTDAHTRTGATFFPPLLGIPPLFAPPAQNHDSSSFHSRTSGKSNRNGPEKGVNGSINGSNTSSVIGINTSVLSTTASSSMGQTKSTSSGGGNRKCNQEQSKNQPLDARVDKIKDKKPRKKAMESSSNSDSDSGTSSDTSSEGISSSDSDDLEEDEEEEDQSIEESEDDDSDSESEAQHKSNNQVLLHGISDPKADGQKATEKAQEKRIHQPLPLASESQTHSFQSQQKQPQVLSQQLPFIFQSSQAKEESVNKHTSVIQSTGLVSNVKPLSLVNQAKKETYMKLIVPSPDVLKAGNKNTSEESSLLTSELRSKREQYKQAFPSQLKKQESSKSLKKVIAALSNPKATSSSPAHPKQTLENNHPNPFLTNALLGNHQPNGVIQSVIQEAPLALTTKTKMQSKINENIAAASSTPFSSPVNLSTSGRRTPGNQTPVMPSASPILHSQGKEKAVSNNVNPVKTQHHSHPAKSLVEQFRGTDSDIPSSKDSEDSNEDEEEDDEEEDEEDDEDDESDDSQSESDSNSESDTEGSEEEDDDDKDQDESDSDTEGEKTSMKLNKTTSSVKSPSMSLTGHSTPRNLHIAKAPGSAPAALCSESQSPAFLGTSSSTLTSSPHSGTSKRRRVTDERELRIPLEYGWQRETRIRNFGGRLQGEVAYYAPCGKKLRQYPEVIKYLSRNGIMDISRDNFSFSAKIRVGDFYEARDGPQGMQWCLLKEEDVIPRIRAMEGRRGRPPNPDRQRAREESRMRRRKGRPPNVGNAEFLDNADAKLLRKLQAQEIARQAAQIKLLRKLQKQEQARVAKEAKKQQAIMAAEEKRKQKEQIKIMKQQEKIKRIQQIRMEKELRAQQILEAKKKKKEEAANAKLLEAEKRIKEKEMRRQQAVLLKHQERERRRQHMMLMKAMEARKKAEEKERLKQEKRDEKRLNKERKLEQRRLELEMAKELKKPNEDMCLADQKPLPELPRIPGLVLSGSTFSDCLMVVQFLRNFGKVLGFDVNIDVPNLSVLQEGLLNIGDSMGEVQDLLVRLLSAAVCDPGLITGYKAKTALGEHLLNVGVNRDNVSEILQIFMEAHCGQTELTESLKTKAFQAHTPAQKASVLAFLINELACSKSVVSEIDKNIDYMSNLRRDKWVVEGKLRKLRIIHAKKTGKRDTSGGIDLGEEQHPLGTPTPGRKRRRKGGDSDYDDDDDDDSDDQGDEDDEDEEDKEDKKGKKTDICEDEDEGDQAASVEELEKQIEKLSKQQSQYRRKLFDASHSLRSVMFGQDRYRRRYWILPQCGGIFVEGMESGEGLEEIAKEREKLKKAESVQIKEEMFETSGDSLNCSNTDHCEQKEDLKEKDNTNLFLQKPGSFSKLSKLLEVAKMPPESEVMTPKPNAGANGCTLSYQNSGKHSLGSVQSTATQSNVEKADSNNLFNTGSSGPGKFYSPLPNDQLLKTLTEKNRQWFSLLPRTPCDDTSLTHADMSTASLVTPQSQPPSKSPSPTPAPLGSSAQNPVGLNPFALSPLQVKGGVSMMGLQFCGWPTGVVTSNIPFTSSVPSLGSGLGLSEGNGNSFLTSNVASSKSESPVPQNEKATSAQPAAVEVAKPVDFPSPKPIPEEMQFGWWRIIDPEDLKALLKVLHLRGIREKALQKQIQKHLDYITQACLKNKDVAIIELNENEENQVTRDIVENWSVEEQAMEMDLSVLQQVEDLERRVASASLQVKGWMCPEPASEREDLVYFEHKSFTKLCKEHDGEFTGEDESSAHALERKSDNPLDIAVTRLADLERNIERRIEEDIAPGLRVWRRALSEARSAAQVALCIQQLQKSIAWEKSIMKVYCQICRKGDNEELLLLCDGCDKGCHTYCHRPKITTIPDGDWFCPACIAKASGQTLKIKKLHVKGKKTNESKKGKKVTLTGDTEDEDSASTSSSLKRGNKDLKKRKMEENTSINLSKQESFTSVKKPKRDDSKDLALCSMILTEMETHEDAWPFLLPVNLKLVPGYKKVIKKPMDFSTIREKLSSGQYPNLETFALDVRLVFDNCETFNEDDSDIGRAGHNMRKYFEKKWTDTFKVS

Compound	activity change, negative = inhibition [%]	Potency
ON=C1/C(=N\O)CC2(C/C1=N/O)OCCO2	–	22.4 µM (active)
CCC1(C)CC(=O)c2c(ccc3oc(C(=O)Nc4ccc(C(C)=O)cc4)c(C)c23)O1 (configuration not stated)	0.108	–
Cc1ccc(Cl)cc1NC(=O)CCC(=O)N1CC(C)Sc2ccccc21 (configuration not stated)	-4.18	–
Cc1ccc(CNS(=O)(=O)c2ccc(C(=O)N(C)C)s2)cc1	-0.589	–
Cc1ccc(CN(C(=O)c2ccccc2[N+](=O)[O-])c2ccccn2)cc1	-24.1	–
C/C(=N\NC(=O)c1ccoc1C)c1ccccc1O	–	50.1 µM (active)
CC1=NN(c2ccccc2)C(=O)C1C(=O)c1ccc([N+](=O)[O-])cc1 (configuration not stated)	-13.4	–
c1ccc(-c2ccc(OCCN3CCOCC3)cc2)cc1	-25.3	–
O=C(/C=C/c1ccccc1)Nc1cc(-c2nc3cc(Cl)ccc3o2)ccc1Cl	-6.45	–
COc1ccc(NC(=O)CN2CCCN(Cc3ccccc3)S2(=O)=O)cc1	-14.2	–
Cc1ccc(Oc2ccc(N)cc2)cc1	–	31.6 µM (active)
CCCCNc1ccc(-c2nc(-c3ccncc3)no2)cc1[N+](=O)[O-]	-14.3	–
Cc1ccnc(SCC(N)=O)n1	-21.5	–
COc1ccccc1CNC(=O)CCCn1c(=O)c2ccccc2n(CC(=O)Nc2ccc(C)cc2Cl)c1=O	-9.06	–
C#CCOCCOCCOCCNc1nc(N2CCN(C(=O)CCCCCCCCCCNC(=O)Cn3cc(CCCCCN)nn3)CC2)nc(N2CCN(C(=O)CCCCCCCCCCNC(=O)[C@H](CO)n3cc(CCCSC)nn3)CC2)n1	–	50.1 µM (active)
NC(=O)CSc1nnc(NC(=O)c2ccc(Br)o2)s1	–	56.2 µM (active)
CCCN(CCC)C(=O)Cn1c(=O)n(-c2ccc(Cl)cc2)c(=O)c2c3c(sc21)CCCCC3	2.25	–
COc1cc(/C=C/C(=O)N2CCc3ccccc3C2)cc(OC)c1OC	-6.42	–
O=C(Cn1c(=O)n(-c2ccc(F)cc2)c(=O)c2sccc21)Nc1cccc(C(F)(F)F)c1	-18.1	–
Cc1ccc(-c2cc(C(=O)Nc3nn[nH]n3)c3ccccc3n2)c(C)c1	7.22	–
N#Cc1ccc(CSc2nnc(-c3ccccn3)n2-c2ccc(Cl)cc2)cc1	–	50.1 µM (active)
COc1cc(OC)c(NC(=O)c2c3c(nn2C)-c2ccccc2SC3)cc1Cl	-15.7	–
O=C(CC1C(=O)N(c2ccccc2)C(=O)N1CCc1cccs1)Nc1ccc(F)cc1 (configuration not stated)	-2.54	–
c1ccc(-c2cc(-c3nnc4sc(-c5ccccn5)nn34)[nH]n2)cc1	-21.7	–
Cc1cccc(C)c1NC(=O)CSc1ccc([N+](=O)[O-])cn1	-6.12	–
N/C(=N\OC(=O)Cc1ccccc1[N+](=O)[O-])c1ccc(Br)cc1	-23.2	–
CSc1nc(=O)c2c(n1C)NC(=O)CC2c1ccccc1OC(C)C (configuration not stated)	0.682	–
